Article PMC6451091, “NextPBM: a platform to study cell-specific transcription factor binding and cooperativity”
The full ranking holds about 3,700 sequences; the median of “z-score” is about 4, and the highest 2% start at about 8.4. For the sample, the highest values were picked, then their nearest neighbours and some sequences at random.

Legend:
[1] = target: PU.1 (IVT) (UniProt P17947 1-270); assay: protein-binding microarray (PBM); 20 mM HEPES pH 7.9, 100 mM NaCl, 1 mM DTT, 0.2 mg/mL BSA, 0.02% Triton X-100, 2% milk, 0.4 mg/mL salmon testes DNA; 1 h; temperature not stated; high values mean tight binding; details: dsDNA, one strand shown
Summary of the method: (§1)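 Binding is given as a z-score derived from scanned fluorescence that was normalised by linear regression. To obtain it, full-length untagged PU.1 from coupled human in vitro transcription/translation was applied for 1 h to custom double-stranded DNA microarrays of 20-bp genomic sites and single-nucleotide variants, using 10 probes per site with 5 in each orientation. The binding buffer was HEPES pH 7.9 with 100 mM NaCl, 2% milk and salmon testes DNA, and detection used anti-PU.1 and then a fluorescent secondary antibody.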

[2] = target: PU.1 (IVT) (UniProt P17947 1-270); assay: as above; details: dsDNA, one strand shown; remark: listed apart in the source
Summary of the method: as §1

Row | Sequence | binding signal [1] [z-score] | binding signal [2] [z-score]
1 | GCCTAGCACTTTAAAGGGAAATACTGTGGGTGCTAGGTCTTGATTCGCTTGACGCTGCTG | 1.36 | –
2 | GCCTAGCACAGAAACAGGAACTGAGGCCAGTGCTAGGTCTTGATTCGCTTGACGCTGCTG | – | 4.78
3 | GCCTAGCACGAAAACAGGAAGTCCGATAGGTGCTAGGTCTTGATTCGCTTGACGCTGCTG | – | 7.15
4 | GCCTAGCACTGGGAGAGGAAGTGATGAGCGTGCTAGGTCTTGATTCGCTTGACGCTGCTG | 4.01 | –
5 | GCCTAGCACAAGCAGAGGAAGTGAGATTTGTGCTAGGTCTTGATTCGCTTGACGCTGCTG | – | 3.71
6 | GCCTAGCACCAAAAAGGGAAGTGGACGCTGTGCTAGGTCTTGATTCGCTTGACGCTGCTG | – | 6.7
7 | GCCTAGCACATCATCAGGAACTGAAACTGGTGCTAGGTCTTGATTCGCTTGACGCTGCTG | – | 1.18
8 | GCCTAGCACAAAGAGAGGAAGTCCCAAGAGTGCTAGGTCTTGATTCGCTTGACGCTGCTG | 3.78 | –
9 | GCCTAGCACTCAAGAAGGAAGTGCCAAATGTGCTAGGTCTTGATTCGCTTGACGCTGCTG | 3.31 | –
10 | GCCTAGCACAGAAAAAGGAACTGTGCCCCGTGCTAGGTCTTGATTCGCTTGACGCTGCTG | – | 3.05
11 | GCCTAGCACAGCAAGAGGAAGTCAAGTACGTGCTAGGTCTTGATTCGCTTGACGCTGCTG | 4.55 | –
12 | GCCTAGCACAGGAAGAGGAAGTGACAGATGTGCTAGGTCTTGATTCGCTTGACGCTGCTG | 6.27 | –
13 | GCCTAGCACAGAAAGAGGAAGTCGAGGTGGTGCTAGGTCTTGATTCGCTTGACGCTGCTG | – | 7.74
14 | GCCTAGCACAGAAAGAGGAAATGACCTATGTGCTAGGTCTTGATTCGCTTGACGCTGCTG | 5.8 | –
15 | GCCTAGCACAGAAAGAGGAAGTTCCCGTCGTGCTAGGTCTTGATTCGCTTGACGCTGCTG | – | 8.56
16 | GCCTAGCACAGAAAGAGGAAGAGAAACTTGTGCTAGGTCTTGATTCGCTTGACGCTGCTG | 4.63 | –
17 | GCCTAGCACAGAAAGAGGAAGTGACACTTGTGCTAGGTCTTGATTCGCTTGACGCTGCTG | – | 8.52
18 | GCCTAGCACTGAAAGAGGAAGTGTAACCAGTGCTAGGTCTTGATTCGCTTGACGCTGCTG | – | 7.2
19 | GCCTAGCACAGAAAGAGGAAGAGCCTCAGGTGCTAGGTCTTGATTCGCTTGACGCTGCTG | 5.13 | –
20 | GCCTAGCACGAAAAGAGGAAGTGTAACCAGTGCTAGGTCTTGATTCGCTTGACGCTGCTG | – | 8.52
21 | GCCTAGCACAGAAAGAGGAAGTCTCTGCCGTGCTAGGTCTTGATTCGCTTGACGCTGCTG | – | 7.37
22 | GCCTAGCACAGAAAGAGGAAGTTATGTGCGTGCTAGGTCTTGATTCGCTTGACGCTGCTG | – | 8.58
23 | GCCTAGCACGAAAAGAGGAAGTCAAACCAGTGCTAGGTCTTGATTCGCTTGACGCTGCTG | – | 8.22
24 | GCCTAGCACACCAGGAGGAAGTGGTTGCAGTGCTAGGTCTTGATTCGCTTGACGCTGCTG | 4.06 | –
25 | GCCTAGCACCGAAAGAGGAAGTGCAACCAGTGCTAGGTCTTGATTCGCTTGACGCTGCTG | – | 7.64
26 | GCCTAGCACGATAAGAGGAAGTGCTCTGTGTGCTAGGTCTTGATTCGCTTGACGCTGCTG | 6.52 | –

Row | Sequence | binding signal [1] [z-score] | binding signal [2] [z-score]
27 | GCCTAGCACTTTAAAGGGAAATGAAACTGGTGCTAGGTCTTGATTCGCTTGACGCTGCTG | – | 1.39
28 | GCCTAGCACGAAAAGAGGAACAGCCTCTGGTGCTAGGTCTTGATTCGCTTGACGCTGCTG | 5.13 | –
29 | GCCTAGCACGAAAGGGGGAAGTGACTAAGGTGCTAGGTCTTGATTCGCTTGACGCTGCTG | 5.51 | –
30 | GCCTAGCACTCTCTGAGGAAGTGAAACTCGTGCTAGGTCTTGATTCGCTTGACGCTGCTG | 2.86 | –
31 | GCCTAGCACAGAAAGAGGAAGTGCTGAGGGTGCTAGGTCTTGATTCGCTTGACGCTGCTG | – | 7.75
32 | GCCTAGCACAAAAAAAGGATATGAAAGTAGTGCTAGGTCTTGATTCGCTTGACGCTGCTG | 0.953 | –
33 | GCCTAGCACAAAAAGAGGAACTGAATGTCGTGCTAGGTCTTGATTCGCTTGACGCTGCTG | – | 7.27
34 | GCCTAGCACGAAAGGAGGAAGTACTGTGGGTGCTAGGTCTTGATTCGCTTGACGCTGCTG | – | 6.78
35 | GCCTAGCACAGAAAGAGGAAGTGGAAGAGGTGCTAGGTCTTGATTCGCTTGACGCTGCTG | – | 8.16
36 | GCCTAGCACAGAAAGAGGAAGAGCTGCCAGTGCTAGGTCTTGATTCGCTTGACGCTGCTG | 4.1 | –
37 | GCCTAGCACAGAAAGAGGAAGTGCCTCTTGTGCTAGGTCTTGATTCGCTTGACGCTGCTG | – | 8.4
38 | GCCTAGCACTCAAGGAGGAAGTGAGAGATGTGCTAGGTCTTGATTCGCTTGACGCTGCTG | 4.31 | –
39 | GCCTAGCACGTTTTGAGGAACTGAAACTCGTGCTAGGTCTTGATTCGCTTGACGCTGCTG | 4.5 | –
40 | GCCTAGCACCGAAAAGGGAAATACTGTGAGTGCTAGGTCTTGATTCGCTTGACGCTGCTG | 2.65 | –
41 | GCCTAGCACAGAAAGAGGAAGAGAAACTAGTGCTAGGTCTTGATTCGCTTGACGCTGCTG | – | 4.62
42 | GCCTAGCACAGAAAGAGGAAGTGAAGCTAGTGCTAGGTCTTGATTCGCTTGACGCTGCTG | – | 8.64
43 | GCCTAGCACAGAAAGAGGAAGACTAGTGTGTGCTAGGTCTTGATTCGCTTGACGCTGCTG | 3.78 | –
44 | GCCTAGCACAGAAGAAGGAAGTGAAAGAAGTGCTAGGTCTTGATTCGCTTGACGCTGCTG | 4.5 | –
45 | GCCTAGCACAGAAAGAGGAAGTGATTGAAGTGCTAGGTCTTGATTCGCTTGACGCTGCTG | – | 8.32
46 | GCCTAGCACAGAAAGAGGAAGTGTTTATAGTGCTAGGTCTTGATTCGCTTGACGCTGCTG | – | 8.43
47 | GCCTAGCACAGAAAGAGGAAGTGACTCAGGTGCTAGGTCTTGATTCGCTTGACGCTGCTG | – | 8.06
48 | GCCTAGCACAGAAAGAGGAAGTGATGTTAGTGCTAGGTCTTGATTCGCTTGACGCTGCTG | – | 8.46
49 | GCCTAGCACAGAAAGAGGAAGTGGGTGTTGTGCTAGGTCTTGATTCGCTTGACGCTGCTG | – | 8
50 | GCCTAGCACTCCAGGAGGAACTGAAAGCTGTGCTAGGTCTTGATTCGCTTGACGCTGCTG | – | 1.74
51 | GCCTAGCACAAAAAGAGGAAATGATTTACGTGCTAGGTCTTGATTCGCTTGACGCTGCTG | – | 6.97
52 | GCCTAGCACGAAAACAGGAACTGCAAATAGTGCTAGGTCTTGATTCGCTTGACGCTGCTG | 6 | –
